In PubChem BioAssay (Tox21):
Values joined by “and” are separate entries in the source; they are usually repeats but may differ in a detail not shown here. Equal values may be shown once. Results filed as inconclusive are left out. A call without a number means that no potency is given here. Where a structure was tested more than once in an assay, its records may differ in their call. Active and inactive are the calls of the source. Calls follow the shape of the dose curve; as a rule, active = well fitted curve in the direction sought with a large enough effect in the repeat runs; inconclusive = weak or mixed curves; inactive = no such curve, though single readings can be large; an effect the other way counts as inactive or inconclusive.

Tests used:
[1] = Caspase-3/7 induction in HepG2 cells by small molecules, qHTS assay (AID 1346978); also: nearly all actives have a fitted effect of over 15% in size
Summary of the method: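 Wild-type HepG2 cells (2,000/well) were settled 5 h at 37 C, 5% CO2, then exposed to compounds in DMSO for 17 h. Caspase-3/7 activity was read by luminescence 30 min after adding Caspase-Glo 3/7 reagent at room temperature.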

[2] = Caspase-3/7 induction in CHO-K1 cells by small molecules, qHTS cell viability counter screen (AID 1346979); also: nearly all actives have a fitted effect of over 35% in size; also: potency is read from the fitted curve at half-maximal effect
Summary of the method: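 Following a 5hr settling period, CHO-K1 cells at 1,500 per well received DMSO-dissolved compounds. Cell viability was quantified 16hr later by CellTiter-Fluor fluorescence, measured after 1hr with reagent at 37C.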

[3] = Caspase-3/7 induction in CHO-K1 cells by small molecules, qHTS assay (AID 1346980); also: nearly all actives have a fitted effect of over 15% in size
Summary of the method: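 Wild-type cells were seeded at 1,500 per well and settled 5 hr at 37 C, 5% CO2, then exposed to DMSO-dissolved compounds for 17 hr. Caspase-Glo 3/7 reagent was added, and luminescence was read after 30min at room temperature.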

[4] = Caspase-3/7 induction in HepG2 cells by small molecules, qHTS cell viability counter screen (AID 1346981); also: nearly all actives have a fitted effect of over 30% in size; also: potency is read from the fitted curve at half-maximal effect
Summary of the method: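 In this quantitative HTS counter screen, compounds delivered in DMSO were left on unmodified HepG2 cells for 16 hr at 37 C. Viability was then determined fluorometrically with CellTiter-Fluor, in parallel with caspase-3/7 induction in the same wells.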

[5] = target: Nuclear receptor subfamily 1 group I member 2 (Homo sapiens) (UniProt O75469); test: Human pregnane X receptor (PXR) small molecule agonists, qHTS assay (AID 1346982); also: nearly all actives have a fitted effect of over 35% in size; also: potency is read from the fitted curve at half-maximal effect
Summary of the method: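 Reporter HepG2 cells expressing PXR-Luc are cultured in charcoal-stripped FBS (5%), treated with compounds for 24 hr at 37 C, and assayed by ONE-Glo luminescence after 30 min at room temperature.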

[6] = target: Nuclear receptor subfamily 1 group I member 2 (Rattus norvegicus) (UniProt Q9R1A7); test: Rat pregnane X receptor (rPXR) activation by small molecules, qHTS assay (AID 1346983); conditions: rPXR luciferase reporter cells, One-Glo luminescence, 24 h; max activation: stronger effect = higher value; also: nearly all actives have a fitted effect of over 20% in size
Summary of the method: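 Cell-based rPXR luciferase reporter assay, 2,000 cells per well, rested 5hr at 37 C before compound addition in DMSO, then 24 hr at 37 C. One-Glo reagent was added and luminescence read after 30 min at room temperature.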

[7] = target: Nuclear receptor subfamily 1 group I member 2 (Homo sapiens) (UniProt O75469); test: CYP3A4 induction through human pregnane X receptor (PXR) by small molecules, qHTS assay (AID 1346984); also: nearly all actives have a fitted effect of over 40% in size
Summary of the method: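 Induction measured in HepG2-based DPX-2 cells co-expressing human PXR and a CYP3A4 promoter-driven luciferase. After a 24-hour compound exposure, cells received CYP3A4 luciferin substrate at 3uM final for 3 hours, and light output was then recorded.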

[8] = target: Nuclear receptor subfamily 1 group I member 2 (Homo sapiens) (UniProt O75469); test: Human pregnane X receptor (PXR) activation by small molecules, qHTS assay (AID 1346985); also: nearly all actives have a fitted effect of over 40% in size
Summary of the method: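 DPX-2 cells (HepG2 co-transfected with a PXR response element and a CYP3A4-promoter luciferase construct) were seeded at 2,000 per well, rested 5 hr at 37C, then exposed to DMSO-dissolved compounds for 24 hr. Activation was read as luciferase luminescence.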

[9] = target: Cytochrome P450 2D6 (Homo sapiens) (UniProt P10635); test: Cytochrome P450 Family 2 Subfamily D Member 6 (CYP2D6) small molecule antagonists: luciferase reporter qHTS assay (AID 1671196); also: nearly all actives have a fitted effect of over 50% in size; also: potency is read from the fitted curve at half-maximal effect
Summary of the method: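 Test chemicals meet CYP2D6 plus proluciferin substrate (10 min, RT); NADPH regenerating solution then drives turnover for 1 h. Detection reagent halts the reaction; luminescence measured after 20 min.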

[10] = target: Cytochrome P450 2C19 (Homo sapiens) (UniProt P33261); test: Cytochrome P450 Family 2 Subfamily C Member 19 (CYP2C19) small molecule antagonists: luciferase reporter qHTS assay (AID 1671197); also: nearly all actives have a fitted effect of over 65% in size; also: potency is read from the fitted curve at half-maximal effect
Summary of the method: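 Luminescent readout of CYP2C19 activity: luciferin product detected 20 min after adding detection reagent. Before that, compound and enzyme-substrate mix preincubated 10 min at room temperature; NADPH-regenerating system started a 1 h, 37C reaction. Ketoconazole as positive control.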

Chain of Cytochrome P450 2D6 (Homo sapiens) (P10635 whole entry, looked up): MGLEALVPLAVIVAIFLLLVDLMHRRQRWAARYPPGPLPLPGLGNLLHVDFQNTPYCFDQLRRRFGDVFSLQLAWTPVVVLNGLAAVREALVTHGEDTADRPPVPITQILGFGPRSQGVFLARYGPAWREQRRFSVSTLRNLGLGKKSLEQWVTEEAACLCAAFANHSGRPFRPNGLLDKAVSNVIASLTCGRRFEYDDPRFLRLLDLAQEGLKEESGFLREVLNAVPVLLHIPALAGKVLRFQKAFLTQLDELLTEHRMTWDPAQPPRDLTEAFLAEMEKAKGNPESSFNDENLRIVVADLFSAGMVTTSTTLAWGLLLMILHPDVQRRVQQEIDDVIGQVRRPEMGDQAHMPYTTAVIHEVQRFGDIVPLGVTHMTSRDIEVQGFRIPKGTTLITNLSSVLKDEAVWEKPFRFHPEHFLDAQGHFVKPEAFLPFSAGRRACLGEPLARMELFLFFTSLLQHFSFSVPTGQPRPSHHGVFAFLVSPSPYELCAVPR
Chain of Cytochrome P450 2C19 (Homo sapiens) (P33261 whole entry, looked up): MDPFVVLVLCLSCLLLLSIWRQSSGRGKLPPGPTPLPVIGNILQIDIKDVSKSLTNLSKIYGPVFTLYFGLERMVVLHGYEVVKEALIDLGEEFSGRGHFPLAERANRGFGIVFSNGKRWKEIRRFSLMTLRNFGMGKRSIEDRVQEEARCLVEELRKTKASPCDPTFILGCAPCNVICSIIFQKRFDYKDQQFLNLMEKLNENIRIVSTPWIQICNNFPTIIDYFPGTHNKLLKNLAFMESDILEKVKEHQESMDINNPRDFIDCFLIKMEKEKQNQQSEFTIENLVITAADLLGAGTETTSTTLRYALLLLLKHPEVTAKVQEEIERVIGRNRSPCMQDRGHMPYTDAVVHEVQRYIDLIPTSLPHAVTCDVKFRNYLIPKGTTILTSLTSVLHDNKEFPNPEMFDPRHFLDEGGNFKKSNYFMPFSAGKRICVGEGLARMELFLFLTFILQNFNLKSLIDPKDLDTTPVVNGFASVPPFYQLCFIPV
Chain of Nuclear receptor subfamily 1 group I member 2 (Homo sapiens) (O75469 whole entry, looked up): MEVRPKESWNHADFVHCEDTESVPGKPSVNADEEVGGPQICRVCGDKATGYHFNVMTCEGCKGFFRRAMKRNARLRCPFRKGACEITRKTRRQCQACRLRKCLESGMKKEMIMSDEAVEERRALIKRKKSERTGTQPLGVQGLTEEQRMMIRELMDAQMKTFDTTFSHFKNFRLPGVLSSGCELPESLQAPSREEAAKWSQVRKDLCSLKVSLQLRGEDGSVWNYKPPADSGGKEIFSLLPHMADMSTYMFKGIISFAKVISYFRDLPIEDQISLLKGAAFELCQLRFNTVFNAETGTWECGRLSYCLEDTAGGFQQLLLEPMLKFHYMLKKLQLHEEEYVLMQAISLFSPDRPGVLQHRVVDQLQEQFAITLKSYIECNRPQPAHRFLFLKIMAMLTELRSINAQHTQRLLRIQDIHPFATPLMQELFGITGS
Chain of Nuclear receptor subfamily 1 group I member 2 (Rattus norvegicus) (Q9R1A7 whole entry, looked up): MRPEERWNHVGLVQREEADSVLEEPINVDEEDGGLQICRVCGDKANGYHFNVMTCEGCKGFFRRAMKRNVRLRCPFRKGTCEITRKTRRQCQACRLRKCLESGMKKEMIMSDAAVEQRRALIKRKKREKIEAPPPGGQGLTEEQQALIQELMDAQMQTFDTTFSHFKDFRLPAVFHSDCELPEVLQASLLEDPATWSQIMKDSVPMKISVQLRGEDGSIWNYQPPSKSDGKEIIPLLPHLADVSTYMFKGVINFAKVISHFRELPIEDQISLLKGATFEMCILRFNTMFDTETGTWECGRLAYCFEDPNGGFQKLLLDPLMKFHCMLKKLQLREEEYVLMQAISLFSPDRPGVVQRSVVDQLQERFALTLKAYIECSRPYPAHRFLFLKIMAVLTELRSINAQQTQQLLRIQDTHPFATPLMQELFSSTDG

SMILES	Potency [1]	Potency [2]	Potency [3]	Potency [4]	Potency [5]	max activation [6]	Potency [7]	Potency [8]	Potency [9]	Potency [10]
CN1CCOCC1	inactive	inactive	inactive	inactive	–	–	–	–	–	–
CN(C)/N=N/c1nc[nH]c1C(N)=O	inactive	inactive	inactive	inactive	inactive	-1.32% (inactive)	inactive	inactive	inactive	inactive
Oc1c(Cl)ccc(Cl)c1Cl	inactive	inactive	inactive	inactive	inactive	–	–	–	71 µM (active)	–
CC(=O)O[C@]1(C(C)=O)CC[C@H]2[C@@H]3C=C(Cl)C4=CC(=O)CC[C@]4(C)[C@H]3CC[C@@]21C	inactive	61 µM (active)	inactive	61 µM (active) and inactive	68.5 µM (active) and inactive	–	inactive	inactive	inactive	12.6 µM (active) and 4.36 µM (active)
CCCCCCCCCCC(CO)CCCCCCCC (stereo not drawn)	inactive	inactive	inactive	inactive	inactive	-1.75% (inactive)	inactive	inactive	inactive	inactive
CC(=O)Oc1c(C)c(C)c2c(c1C)CC[C@@](C)(CCC[C@H](C)CCC[C@H](C)CCCC(C)C)O2	inactive	inactive	inactive	inactive	inactive	-0.642% (inactive) and -1.19% (inactive)	inactive	inactive	inactive	–
C/C=C/C(=O)N(CC)c1ccccc1C	inactive	inactive	inactive	inactive	inactive	-1.94% (inactive)	inactive	–	inactive	44.8 µM (active) and 17.4 µM (active)
Nc1ccc2c(c1)C(=O)c1ccccc1C2=O	inactive	53.5 µM (active) and 54.5 µM (active)	inactive	30.1 µM (active)	190 nM (active) and 486 nM (active)	–	–	–	–	–
FC(F)(F)C(Cl)Br (stereo not drawn)	inactive	inactive	inactive	inactive	inactive	-0.375% (inactive)	inactive	inactive	inactive	inactive
Cc1ccc(/C(=C\CN2CCCC2)c2ccccn2)cc1	inactive	inactive	inactive	inactive	inactive	-1.02% (inactive)	inactive	inactive	–	inactive
CCc1cccc2c3c([nH]c12)C(CC)(CC(=O)O)OCC3 (stereo not drawn)	inactive	inactive	inactive	inactive	inactive	1.85% (inactive)	inactive	inactive	20 µM (active) and inactive	39.8 µM (active)
C[N+](C)(C)CCO	inactive	inactive	inactive	inactive	inactive	–	–	–	inactive	–
Cc1ccc(S(=O)(=O)NCl)cc1	inactive	inactive	inactive	inactive	inactive	4.18% (inactive)	inactive	inactive	inactive	inactive
C=CN1CCCC1=O	inactive	inactive	inactive	inactive	inactive	–	–	–	inactive	–
OC[C@@H](O)[C@@H](O[C@@H]1O[C@H](CO)[C@H](O)[C@H](O)[C@H]1O)[C@H](O)[C@@H](O)CO	inactive	inactive	inactive	inactive	inactive	-8.22% (inactive)	inactive	inactive	inactive	inactive
Cc1ccc(N)c([N+](=O)[O-])c1	inactive	inactive	inactive	inactive	inactive	–	–	–	39.4 µM (active) and inactive	–
CCC(=O)O[C@H]1[C@H](O[C@@H]2[C@@H](C)[C@H](O[C@H]3C[C@@](C)(OC)[C@@H](O)[C@H](C)O3)[C@@H](C)C(=O)O[C@H](CC)[C@@](C)(O)[C@H](O)[C@@H](C)C(=O)[C@H](C)C[C@@]2(C)O)O[C@H](C)C[C@@H]1N(C)C	inactive	inactive	inactive	inactive	9.07 µM (active) and inactive	–	–	–	inactive	–
O=S1(=O)CCCO1	inactive	inactive	inactive	inactive	inactive	–	–	–	inactive	inactive
C[C@]12C=CC(=O)C=C1CC[C@H]1[C@@H]3C[C@@H](O)[C@](O)(C(=O)CO)[C@@]3(C)C[C@H](O)[C@@]12F	inactive	inactive	–	inactive	inactive	-5.29% (inactive)	inactive	inactive	inactive	–
CC1(C)OC(=O)NC1=O	inactive	inactive	inactive	inactive	–	–	–	–	inactive	inactive
C=CC(=O)OCCCC	inactive	inactive	inactive	inactive	inactive	–	–	–	inactive	inactive
